According to PubChem BioAssay AID2284326 (EPA ToxCast):
Records with an inconclusive call do not appear. Activity calls are given as the source filed them. The calls were made as follows: active = hit-call score of the fitted dose curve at least 0.9, where 1 is the maximum; inconclusive = response in the unintended direction; inactive = score below 0.9.

System: TPO (gene 7173)
Assay: CCTE_GLTED_hTPO: CCTE's human Thyroperoxidase (hTPO) Inhibition Assay, Great Lakes Toxicology and Ecology Division (GLTED) Lab
Experimental: CCTE_GLTED_hTPO is a cell-free, single-readout assay designed to test the inhibitory activity of chemicals toward human thyroperoxidase (TPO) protein. Uninhibited enzyme converts Amplex UltraRed to a fluorescent product. Measurements were taken 0.5 hour after chemical dosing in a 96-well plate. CCTE_GLTED_hTPO is the assay component measured from the CCTE_GLTED_hTPO assay. It is designed to make measurements of enzyme activity, a form of enzyme reporter, as detected with […] by Fluorescence technology.Data from the assay component CCTE_GLTED_hTPO was analyzed at the assay endpoint CCTE_GLTED_hTPO in the positive analysis fitting direction relative to DMSO as the negative control and baseline of activity. Using a type of enzyme reporter (the Amplex UltraRed assay), loss-of-signal activity can be used to understand decreased peroxidase activity in the presence of excess […]. To generalize the intended target to other relatable targets, this assay endpoint is annotated to the 'oxidoreductase' intended target family, where the subfamily is 'peroxidase'.
[…]

SMILES: O=S(=O)(O)C(F)(F)C(F)(F)C(F)(F)C(F)(F)C(F)(F)C(F)(F)C(F)(F)C(F)(F)F
- AC50: 285 µM (active)

SMILES: O=C(O)C(F)(OC(F)(F)C(F)(F)C(F)(F)F)C(F)(F)F (stereo not drawn)
- AC50: 40.2 µM (active)

SMILES: O=C(O)C(F)(F)C(F)(F)C(F)(F)C(F)(F)C(F)(F)C(F)(F)C(F)(F)C(F)(F)F
- outcome: inactive
